Measurements: publication PMC5540273 (PLoS ONE, 2017)

tested on: HIPK2; settings: concentration: 1 μM, replicates: in singlicate; n = 1
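Further: KINOMEscan kinase panel screen.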

SMILES | %Inh [%]
Cn1cncc1-c1ccc2ncnc(Nc3ccc(OCc4ccccc4)cc3)c2c1 [GW320571] | 49
Cc1cc(-c2ccc3c(c2)CC[C@@H](N[C@@H](C)c2ccccc2)C3)cnc1N.Cl [GW412617] | 6
Fc1cccc(COc2nnc(-c3ccc4c(c3)CCO4)o2)c1 | 23
O=C(Nc1n[nH]c2cc(-c3cccc(F)c3F)ccc12)C1CC1 [SB-733894] | 15
COc1cc(Nc2nccc(N3CCC(NC(=O)Nc4cc(C)ccc4C)C3)n2)cc(OC)c1OC (centres unmarked) [GSK1379762] | 0
CC(C)(C)c1ccc(C(=O)Nc2cn3cc(Cl)ccc3n2)cc1 | 0
COc1ccc2nc(-c3cccc(C)n3)nc(Nc3ccncc3)c2c1 [GSK204919] | 0
Cc1c(O)cccc1Nc1ccnc2ccc(C(F)(F)F)cc12.Cl [GW466413] | 0
Cc1ccc(-c2cc(-c3c[nH]nc3-c3ccccn3)ccn2)cc1 [GW684088] | 0
O=S(=O)(c1ccc(-c2ccnc3[nH]ccc23)cc1)N1CCCC1 [GSK846226] | 0
Cn1ccc2ncnc(Oc3cccc(C(=O)Nc4ccccc4)c3)c21 | 30
CCCc1ccc(S(=O)(=O)NC2CCN(c3ccnc(Nc4ccc(F)cc4)n3)C2)cc1 (centres unmarked) [GSK1379715] | 0
O=C1NC(=O)C(N2CCc3ccccc32)=C1c1ccccc1Cl [SB-373598] | 24
COC(=O)c1c(-c2ccccc2)c2cc(OC)ccc2c(=O)n1Cc1ccccc1 | 11
